Out of some 5,500 compounds screened, about 2,000 (36%) were called active. Roughly 18% stayed inconclusive and do not appear here. Rule as the data show it: active = normalized growth mostly below about 0.91 (no sharp cut-off); inconclusive = no clear call, values can overlap the other calls; inactive = mostly above about 0.92. The list shows a part of the results.
Test: chemical genetic growth profiling, strain panel (AID 1159580);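 also: tested at 20 µM; growth read once vehicle control cultures reached saturation at 30 °C; 1 = growth at the plate median or of vehicle wells; lower values mean less growth of the strain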
Conditions: growth OD

Measured: normalized growth

O=C(O)c1cc(=O)c2cc(Cl)ccc2[nH]1
inactive: S. cerevisiae deletion strains, locus YAL013W, strain DEP1, active compounds read low 0.985 | S. cerevisiae deletion strains, locus YBR021W, strain FUR4, active compounds read low 1.03 | S. cerevisiae deletion strains, locus YBR229C, strain ROT2, active compounds read low 1.01 | S. cerevisiae deletion strains, locus YCL029C, strain bik1, active compounds read low 1.01 | S. cerevisiae deletion strains, locus YDL035C, strain GPR1, active compounds read low 1 | S. cerevisiae deletion strains, locus YDL074C, strain BRE1, active compounds read low 0.972 | S. cerevisiae deletion strains, locus YDL101C, strain DUN1, active compounds read low 1 | S. cerevisiae deletion strains, locus YDL134C, strain PPH21, active compounds read low 1 | S. cerevisiae deletion strains, locus YDL185W, strain tfp1, active compounds read low 1 | S. cerevisiae deletion strains, locus YDL192W, strain arf1, active compounds read low 1.01 | S. cerevisiae deletion strains, locus YDR101C, strain arx1, active compounds read low 1.01 | S. cerevisiae deletion strains, locus YDR150W, strain NUM1, active compounds read low 1.01 | S. cerevisiae deletion strains, locus YDR162C, strain NBP2, active compounds read low 0.988 | S. cerevisiae deletion strains, locus YDR318W, strain mcm21, active compounds read low 1.03 | S. cerevisiae deletion strains, locus YDR388W, active compounds read low 1.01 | S. cerevisiae deletion strains, locus YDR502C, strain sam2, active compounds read low 1 | S. cerevisiae deletion strains, locus YEL061C, strain CIN8, active compounds read low 1 | S. cerevisiae deletion strains, locus YER110C, active compounds read low 1 | S. cerevisiae deletion strains, locus YER155C, strain BEM2, active compounds read low 0.995 | S. cerevisiae deletion strains, locus YER167W, strain BCK2, active compounds read low 1.02 | S. cerevisiae deletion strains, locus YGL078C, strain dbp3, active compounds read low 1 | S. cerevisiae deletion strains, locus YGL086W, strain mad1, active compounds read low 1.01 | S. cerevisiae deletion strains, locus YGL248W, strain PDE1, active compounds read low 1.02 | S. cerevisiae deletion strains, locus YGR078C, strain PAC10, active compounds read low 0.995 | S. cerevisiae deletion strains, locus YGR135W, strain pre9, active compounds read low 0.994 | S. cerevisiae deletion strains, locus YGR229C, strain SMI1, active compounds read low 0.972 | S. cerevisiae deletion strains, locus YGR252W, strain gcn5, active compounds read low 1.04 | S. cerevisiae deletion strains, locus YHR030C, strain SLT2, active compounds read low 1 | S. cerevisiae deletion strains, locus YHR079C, strain IRE1 (second series), active compounds read low 1.02 | S. cerevisiae deletion strains, locus YHR094C, strain hxt1, active compounds read low 1.01 | S. cerevisiae deletion strains, locus YHR129C, strain ARP1, active compounds read low 1.02 | S. cerevisiae deletion strains, locus YHR200W, strain rpn10, active compounds read low 1.01 | S. cerevisiae deletion strains, locus YIL066C, strain RNR3, active compounds read low 0.997 | S. cerevisiae deletion strains, locus YIL073C, strain SPO22, active compounds read low 1.08 | S. cerevisiae deletion strains, locus YIL125W, strain kgd1, active compounds read low 1.01 | S. cerevisiae deletion strains, locus YIR030C, strain dcg1, active compounds read low 1.01 | S. cerevisiae deletion strains, locus YJL095W, strain BCK1, active compounds read low 0.994 | S. cerevisiae deletion strains, locus YJL134W, strain LCB3, active compounds read low 1.01 | S. cerevisiae deletion strains, locus YJL168C, strain set2, active compounds read low 1 | S. cerevisiae deletion strains, locus YJL187C, strain SWE1 (second series), active compounds read low 1.01 | S. cerevisiae deletion strains, locus YJR043C, strain POL32, active compounds read low 1.01 | S. cerevisiae deletion strains, locus YJR075W, strain HOC1, active compounds read low 0.983 | S. cerevisiae deletion strains, locus YKL009W, strain mrt4, active compounds read low 1.03 | S. cerevisiae deletion strains, locus YKL068W, active compounds read low 0.996 | S. cerevisiae deletion strains, locus YKL085W, strain MDH1 (second series), active compounds read low 1.02 | S. cerevisiae deletion strains, locus YKL085W, strain MDH1, active compounds read low 1.02 | S. cerevisiae deletion strains, locus YKL190W, strain CNB1, active compounds read low 1 | S. cerevisiae deletion strains, locus YKR001C, strain vps1, active compounds read low 1.01 | S. cerevisiae deletion strains, locus YLR039C, strain RIC1, active compounds read low 1.02 | S. cerevisiae deletion strains, locus YLR058C, strain SHM2, active compounds read low 1.01 | S. cerevisiae deletion strains, locus YLR102C, strain apc9, active compounds read low 1.01 | S. cerevisiae deletion strains, locus YLR262C, strain YPT6, active compounds read low 1.01 | S. cerevisiae deletion strains, locus YLR268W, strain sec22, active compounds read low 1.01 | S. cerevisiae deletion strains, locus YLR330W, strain CHS5, active compounds read low 1 | S. cerevisiae deletion strains, locus YLR342W, strain FKS1 (second series), active compounds read low 1.08 | S. cerevisiae deletion strains, locus YLR371W, strain rom2, active compounds read low 1.02 | S. cerevisiae deletion strains, locus YLR418C, strain cdc73, active compounds read low 0.984 | S. cerevisiae deletion strains, locus YML016C, strain PPZ1, active compounds read low 1 | S. cerevisiae deletion strains, locus YML032C, strain rad52, active compounds read low 1.02 | S. cerevisiae deletion strains, locus YML124C, strain tub3, active compounds read low 1 | S. cerevisiae deletion strains, locus YMR078C, strain ctf18, active compounds read low 1.02 | S. cerevisiae deletion strains, locus YMR223W, strain ubp8, active compounds read low 1.03 | S. cerevisiae deletion strains, locus YMR263W, strain SAP30, active compounds read low 1 | S. cerevisiae deletion strains, locus YMR307W, strain GAS1, active compounds read low 1.03 | S. cerevisiae deletion strains, locus YNL067W, strain RPL9B, active compounds read low 0.994 | S. cerevisiae deletion strains, locus YNL128W, strain TEP1, active compounds read low 0.951 | S. cerevisiae deletion strains, locus YNL153C, strain GIM3, active compounds read low 0.999 | S. cerevisiae deletion strains, locus YNL233W, strain BNI4, active compounds read low 1.01 | S. cerevisiae deletion strains, locus YNL250W, strain rad50, active compounds read low 1.01 | S. cerevisiae deletion strains, locus YNL271C, strain bni1, active compounds read low 1 | S. cerevisiae deletion strains, locus YNL298W, strain CLA4, active compounds read low 1.01 | S. cerevisiae deletion strains, locus YNL307C, strain MCK1, active compounds read low 1.03 | S. cerevisiae deletion strains, locus YNL322C, strain KRE1, active compounds read low 0.998 | S. cerevisiae deletion strains, locus YNR052C, strain pop2, active compounds read low 1.01 | S. cerevisiae deletion strains, locus YOL006C, strain TOP1, active compounds read low 1.03 | S. cerevisiae deletion strains, locus YOL012C, strain htz1 1.31 | S. cerevisiae deletion strains, locus YOL147C, strain pex11, active compounds read low 1.01 | S. cerevisiae deletion strains, locus YOR061W, strain CKA2, active compounds read low 1 | S. cerevisiae deletion strains, locus YOR069W, strain VPS5, active compounds read low 1.01 | S. cerevisiae deletion strains, locus YOR136W, strain idh2, active compounds read low 1.01 | S. cerevisiae deletion strains, locus YOR144C, strain elg1, active compounds read low 1 | S. cerevisiae deletion strains, locus YOR184W, strain ser1, active compounds read low 1.06 | S. cerevisiae deletion strains, locus YOR316C, strain cot1, active compounds read low 1.01 | S. cerevisiae deletion strains, locus YPL055C, strain LGE1, active compounds read low 0.967 | S. cerevisiae deletion strains, locus YPL241C, strain CIN2, active compounds read low 1 | S. cerevisiae deletion strains, locus YPR119W, strain clb2, active compounds read low 1 | S. cerevisiae deletion strains, locus YPR141C, strain kar3, active compounds read low 1.01 | S. cerevisiae deletion strains, locus YPR163C, strain tif3, active compounds read low 1.01 | S. cerevisiae deletion strains, locus YPR167C, strain met16, active compounds read low 1 | S. cerevisiae deletion strains, strain wtn01, active compounds read low 1.01 | S. cerevisiae strains, strain wild type, active compounds read low 0.988

— PubChem BioAssay AID1159580 (chemical genetic matrix, 2015)
